# The supplement of paper PMC12282887
# ± gives the standard deviation of the averaged measurements.
# Assays:
# Test in all cases: promoter activity interaction Z-score (Lux/OD deviation from empty-vector control); higher = stronger promoter induction by the compound
# [1] = system: E. coli BW25113 acrABp lux reporter
# How it was run: (§1)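 At 37°C, E. coli BW25113 reporter cultures in 40 µl LB Lennox in 384-well plates were read for OD600 and luminescence every 30 min for 12 h. Windows were 0–8 h for wild type and 1–9 h for deletion strains, and wells under 10% of the median growth value were removed. The score is the Z-transformed residual of growth-normalised luminescence against a control fit.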
# [2] = system: E. coli BW25113 micFp lux reporter
# How it was run: as §1
# [3] = system: E. coli BW25113 ompFp lux reporter
# How it was run: as §1
# [4] = system: E. coli BW25113 robp lux reporter
# How it was run: as §1
# [5] = system: E. coli BW25113 soxSp lux reporter
# How it was run: as §1
# [6] = system: E. coli BW25113 tolCp lux reporter
# How it was run: as §1
# [7] = 0.26 µg/ml, genetic background: wild type
# [8] = 0.26 µg/ml, genetic background: ΔmarA
# [9] = 0.26 µg/ml, genetic background: Δrob
# [10] = 0.26 µg/ml, genetic background: ΔsoxS
# [11] = 0.52 µg/ml, genetic background: wild type
# [12] = 0.52 µg/ml, genetic background: ΔmarA
# [13] = 0.52 µg/ml, genetic background: Δrob
# [14] = 0.52 µg/ml, genetic background: ΔsoxS
# [15] = 1 µg/ml, genetic background: wild type
# [16] = 1 µg/ml, genetic background: ΔmarA
# [17] = 1 µg/ml, genetic background: Δrob
# [18] = 1 µg/ml, genetic background: ΔsoxS
# [19] = 2.1 µg/ml, genetic background: wild type
# [20] = 2.1 µg/ml, genetic background: ΔmarA
# [21] = 2.1 µg/ml, genetic background: Δrob
# [22] = 2.1 µg/ml, genetic background: ΔsoxS
structure (smiles),measurement,setting,value
CCC[C@@H]1C[C@@H](C(=O)N[C@@H]([C@H]2O[C@H](SC)[C@H](O)[C@@H](O)[C@H]2O)[C@H](C)Cl)N(C)C1 [Clindamycin],promoter activity interaction Z-score,[1]; [7],0.462 ± 0.13
same,promoter activity interaction Z-score,[1]; [8],0.688 ± 0.64
same,promoter activity interaction Z-score,[1]; [9],0.443 ± 0.12
same,promoter activity interaction Z-score,[1]; [10],0.20427 ± 5.4e-05
same,promoter activity interaction Z-score,[1]; [11],0.0439 ± 0.28
same,promoter activity interaction Z-score,[1]; [12],0.0236 ± 0.74
same,promoter activity interaction Z-score,[1]; [13],0.389 ± 0.16
same,promoter activity interaction Z-score,[1]; [14],0.296 ± 0.26
same,promoter activity interaction Z-score,[1]; [15],0.0522 ± 0.49
same,promoter activity interaction Z-score,[1]; [16],-0.845 ± 0.54
same,promoter activity interaction Z-score,[1]; [17],0.554 ± 0.027
same,promoter activity interaction Z-score,[1]; [18],0.424 ± 0.19
same,promoter activity interaction Z-score,[1]; [19],0.541 ± 0.29
same,promoter activity interaction Z-score,[1]; [20],-1.07 ± 0.54
same,promoter activity interaction Z-score,[1]; [21],0.386 ± 0.14
same,promoter activity interaction Z-score,[1]; [22],0.958 ± 1.2
same,promoter activity interaction Z-score,[2]; [7],0.509 ± 0.54
same,promoter activity interaction Z-score,[2]; [8],0.0727 ± 0.038
same,promoter activity interaction Z-score,[2]; [9],-0.112 ± 0.21
same,promoter activity interaction Z-score,[2]; [10],-0.295 ± 0.22
same,promoter activity interaction Z-score,[2]; [11],-0.308 ± 0.46
same,promoter activity interaction Z-score,[2]; [12],-0.109 ± 0.1
same,promoter activity interaction Z-score,[2]; [13],0.00775 ± 0.06
same,promoter activity interaction Z-score,[2]; [14],-0.12048 ± 8.2e-05
same,promoter activity interaction Z-score,[2]; [15],-0.107 ± 0.47
same,promoter activity interaction Z-score,[2]; [16],-0.106 ± 0.01
same,promoter activity interaction Z-score,[2]; [17],-0.0738 ± 0.2
same,promoter activity interaction Z-score,[2]; [18],0.189 ± 0.27
same,promoter activity interaction Z-score,[2]; [19],0.291 ± 0.71
same,promoter activity interaction Z-score,[2]; [20],-0.2694 ± 0.0025
same,promoter activity interaction Z-score,[2]; [21],0.0565 ± 0.17
same,promoter activity interaction Z-score,[2]; [22],0.457 ± 0.16
same,promoter activity interaction Z-score,[3]; [7],0.86 ± 0.48
same,promoter activity interaction Z-score,[3]; [8],0.602 ± 0.034
same,promoter activity interaction Z-score,[3]; [9],0.184 ± 0.088
same,promoter activity interaction Z-score,[3]; [10],-0.129 ± 0.28
same,promoter activity interaction Z-score,[3]; [11],0.0844 ± 0.74
same,promoter activity interaction Z-score,[3]; [12],0.364 ± 0.24
same,promoter activity interaction Z-score,[3]; [13],0.973 ± 0.091
same,promoter activity interaction Z-score,[3]; [14],0.0417 ± 0.17
same,promoter activity interaction Z-score,[3]; [15],0.629 ± 1
same,promoter activity interaction Z-score,[3]; [16],0.255 ± 0.36
same,promoter activity interaction Z-score,[3]; [17],0.164 ± 0.52
same,promoter activity interaction Z-score,[3]; [18],0.389 ± 0.074
same,promoter activity interaction Z-score,[3]; [19],1.41 ± 0.49
same,promoter activity interaction Z-score,[3]; [20],0.484 ± 0.28
same,promoter activity interaction Z-score,[3]; [21],0.877 ± 0.67
same,promoter activity interaction Z-score,[3]; [22],1.71 ± 1.1
same,promoter activity interaction Z-score,[4]; [7],0.81 ± 0.04
same,promoter activity interaction Z-score,[4]; [8],0.716 ± 0.3
same,promoter activity interaction Z-score,[4]; [9],0.204 ± 0.64
same,promoter activity interaction Z-score,[4]; [10],0.581 ± 0.019
same,promoter activity interaction Z-score,[4]; [11],0.0509 ± 0.11
same,promoter activity interaction Z-score,[4]; [12],0.27 ± 0.26
same,promoter activity interaction Z-score,[4]; [13],-0.0366 ± 0.51
same,promoter activity interaction Z-score,[4]; [14],0.513 ± 0.74
same,promoter activity interaction Z-score,[4]; [15],0.553 ± 1.1
same,promoter activity interaction Z-score,[4]; [16],0.0526 ± 0.64
same,promoter activity interaction Z-score,[4]; [17],0.0577 ± 0.99
same,promoter activity interaction Z-score,[4]; [18],0.531 ± 0.43
same,promoter activity interaction Z-score,[4]; [19],-0.23 ± 0.084
same,promoter activity interaction Z-score,[4]; [20],-0.785 ± 0.17
same,promoter activity interaction Z-score,[4]; [21],-0.582 ± 0.73
same,promoter activity interaction Z-score,[4]; [22],-0.589 ± 0.59
same,promoter activity interaction Z-score,[5]; [7],0.148 ± 0.1
same,promoter activity interaction Z-score,[5]; [8],0.331 ± 0.014
same,promoter activity interaction Z-score,[5]; [9],0.202 ± 0.053
same,promoter activity interaction Z-score,[5]; [10],0.316 ± 0.0083
same,promoter activity interaction Z-score,[5]; [11],-0.237 ± 0.079
same,promoter activity interaction Z-score,[5]; [12],0.237 ± 0.021
same,promoter activity interaction Z-score,[5]; [13],0.217 ± 0.043
same,promoter activity interaction Z-score,[5]; [14],0.23 ± 0.076
same,promoter activity interaction Z-score,[5]; [15],0.0391 ± 0.054
same,promoter activity interaction Z-score,[5]; [16],0.244 ± 0.1
same,promoter activity interaction Z-score,[5]; [17],0.0504 ± 0.034
same,promoter activity interaction Z-score,[5]; [18],0.138 ± 0.2
same,promoter activity interaction Z-score,[5]; [19],-0.0707 ± 0.029
same,promoter activity interaction Z-score,[5]; [20],0.0916 ± 0.17
same,promoter activity interaction Z-score,[5]; [21],0.0849 ± 0.32
same,promoter activity interaction Z-score,[5]; [22],0.0804 ± 0.017
same,promoter activity interaction Z-score,[6]; [7],-0.169 ± 0.35
same,promoter activity interaction Z-score,[6]; [8],0.807 ± 0.31
same,promoter activity interaction Z-score,[6]; [9],0.395 ± 0.66
same,promoter activity interaction Z-score,[6]; [10],-0.505 ± 0.044
same,promoter activity interaction Z-score,[6]; [11],0.223 ± 1
same,promoter activity interaction Z-score,[6]; [12],0.212 ± 1.3
same,promoter activity interaction Z-score,[6]; [13],0.229 ± 0.18
same,promoter activity interaction Z-score,[6]; [14],0.282 ± 0.71
same,promoter activity interaction Z-score,[6]; [15],-0.594 ± 0.74
same,promoter activity interaction Z-score,[6]; [16],0.0618 ± 0.085
same,promoter activity interaction Z-score,[6]; [17],-0.255 ± 0.54
same,promoter activity interaction Z-score,[6]; [18],0.674 ± 0.27
same,promoter activity interaction Z-score,[6]; [19],-0.385 ± 0.39
same,promoter activity interaction Z-score,[6]; [20],-0.307 ± 0.67
same,promoter activity interaction Z-score,[6]; [21],0.0932 ± 0.95
same,promoter activity interaction Z-score,[6]; [22],0.0435 ± 0.33
